Screens deposited in PubChem BioAssay by ICCB-Longwood Screening Facility, Harvard Medical School.
MbtI inh – blocks the Mycobacterium tuberculosis siderophore enzyme MbtI; 0.89% of 100,000 active; inhibition, % (concentration not given with the values); P9WFX0; purified MbtI enzyme, fluorescence intensity read-out; AID 493033; in the data active = inhibition mostly above about 56%, no sharp cut-off; inactive = mostly below about 77%
Mtb MenB inh – inhibitors of Mycobacterium tuberculosis MenB enzyme; P9WNP5; inhibition, % (concentration not given with the values); MenB enzyme assay, absorbance read-out; 0.43% of 100,000 active; in the data active = inhibition above about 21%, passing the limit was not always enough
Target sequence (P9WNP5 whole entry, looked up): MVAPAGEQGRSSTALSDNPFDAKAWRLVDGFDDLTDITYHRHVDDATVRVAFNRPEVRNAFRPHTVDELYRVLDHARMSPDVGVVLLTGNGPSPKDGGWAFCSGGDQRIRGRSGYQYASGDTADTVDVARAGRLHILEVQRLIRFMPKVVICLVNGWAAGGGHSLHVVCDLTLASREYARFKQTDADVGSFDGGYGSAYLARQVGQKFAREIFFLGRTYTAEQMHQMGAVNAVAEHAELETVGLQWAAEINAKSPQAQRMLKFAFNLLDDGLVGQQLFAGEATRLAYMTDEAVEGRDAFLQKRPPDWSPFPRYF
Polio RdRp inh – inhibitors of poliovirus RNA polymerase binding and polymerization | 0.66% of 150,000 active | AID 588519 | poliovirus polymerase elongation, fluorescence polarization; stronger effect = lower value | % elongation, % (compound at 16.7 µg/mL); in the data active = % elongation below about 90%
AID504770 – E. coli YBA685 growth inhibition, screen for V. cholerae RctB inhibitors; E. coli YBA685 rctB-dependent plasmid, OD600 growth, 3 h; stronger effect = lower value; z-score (concentration not given with the values); 0.27% of 130,000 active; in the data active = z-score below about -2, passing the limit was not always enough
A number is an active result. Most compounds without a hit are left out; they make up all but 1.4% or so of the library.

What do the screens show for `CCOC(=O)NC(=S)Nc1ccc(OC)cc1`?
MbtI inh: inactive; Mtb MenB inh: inactive; Polio RdRp inh: inactive; AID504770: inactive

Results for COCCCNC(=O)c1cc2c(-c3cccc(OC)c3)nn(C)c2s1 ?
Polio RdRp inh: inactive

What do the screens show for `O=[n+]1c(CO)c(CO)n([O-])c2ccccc21`?
MbtI inh: inactive; Mtb MenB inh: inactive; Polio RdRp inh: inactive; AID504770: -8.7

How did CN(C(=S)NCc1ccc2c(c1)OCO2)C1CCS(=O)(=O)C1 (stereo not drawn) do in these assays?
MbtI inh: 84; Mtb MenB inh: inactive; Polio RdRp inh: 88; AID504770: inactive

How did COc1ccccc1C(=O)NCC(=O)O do in these assays?
MbtI inh: inactive; Mtb MenB inh: 35; Polio RdRp inh: inactive; AID504770: inactive

What do the screens show for `FC(F)(F)c1cc(-c2ccc3c(c2)OCO3)nc(=S)[nH]1`?
MbtI inh: inactive; Mtb MenB inh: 34; Polio RdRp inh: inactive; AID504770: inactive

How did CC1=C(C)C(=O)C(NCc2ccco2)=CC1=O do in these assays?
MbtI inh: inactive; Mtb MenB inh: inactive; Polio RdRp inh: 74.0; AID504770: inactive

What do the screens show for `CCn1ccc(=O)[nH]c1=O`?
MbtI inh: inactive; Mtb MenB inh: inactive; Polio RdRp inh: inactive; AID504770: inactive

How did O=C(CC12CC3CC(CC(C3)C1)C2)NCC(=O)N1CCCC1 do in these assays?
MbtI inh: inactive; Mtb MenB inh: inactive; Polio RdRp inh: 86; AID504770: inactive

Results for COc1ccc2c(c1)Cc1sc(NC(=O)c3ccc(Cl)cc3)nc1-2 ?
Polio RdRp inh: 88

How did Cc1cccc(NC(=O)c2oc3ccccc3c2NC(=O)Cc2coc3c(C)c(C)ccc23)c1 do in these assays?
Polio RdRp inh: inactive

Results for CCC(C(=O)N1CCN(c2ccccc2)CC1)n1nc(C)c2sc3ccccc3c2c1=O (stereo not drawn) ?
Polio RdRp inh: 90.0

What do the screens show for `C=CCN1C(=O)CS/C1=C(\C#N)S(=O)(=O)c1ccc(C)cc1`?
MbtI inh: inactive; Mtb MenB inh: inactive; Polio RdRp inh: inactive; AID504770: -2.9

How did O=C(NCc1ccc2c(c1)OCO2)c1cccs1 do in these assays?
AID504770: inactive

Results for CCn1cc(C(=O)N2CCN(c3ccccc3)CC2)c(=O)c2cc(S(=O)(=O)N(C)C3CCCCC3)ccc21 ?
Polio RdRp inh: 68.0

How did COc1ccc2c(c1)CCc1c(C(=O)N3C(C)CCCC3C)noc1-2 (stereo not drawn) do in these assays?
MbtI inh: inactive; Mtb MenB inh: inactive; Polio RdRp inh: inactive; AID504770: -3.05

What do the screens show for `CCOC(=O)c1cnn(C)c1NS(C)(=O)=O`?
MbtI inh: inactive; Mtb MenB inh: inactive; Polio RdRp inh: inactive; AID504770: inactive

What do the screens show for `Nc1nnc2cc(C(=O)c3cc(F)ccc3O)cnn12`?
MbtI inh: inactive; Mtb MenB inh: inactive; Polio RdRp inh: inactive; AID504770: inactive

Results for CN(C)C(=S)Nc1ccc2c(c1)OCO2 ?
MbtI inh: 92; Mtb MenB inh: inactive; Polio RdRp inh: inactive; AID504770: inactive

Results for O=c1[nH]c(NCCO)nc2ccccc12 ?
MbtI inh: inactive; Mtb MenB inh: inactive; Polio RdRp inh: inactive; AID504770: inactive

How did COc1ccc(/C=N/N2C(=O)C3C=CC=CC3N=C2C)cc1OC (stereo not drawn) do in these assays?
MbtI inh: inactive; Mtb MenB inh: inactive; Polio RdRp inh: inactive; AID504770: inactive

How did NC(=O)C1CCN(C(=O)CCCn2c(=S)[nH]c3ccccc3c2=O)CC1 do in these assays?
MbtI inh: inactive; Mtb MenB inh: inactive; Polio RdRp inh: inactive; AID504770: inactive

Results for COc1ccc(NC(=S)NN)cc1Cl ?
MbtI inh: 92; Mtb MenB inh: inactive; Polio RdRp inh: inactive; AID504770: inactive

How did C/C(=N\NC(=O)C1CC1)c1ccc(-n2ccnc2)cc1 do in these assays?
MbtI inh: inactive; Mtb MenB inh: inactive; Polio RdRp inh: inactive; AID504770: inactive

How did O=C(Cn1c(SCCOc2ccccc2)nc2ccccc21)N1CCOCC1 do in these assays?
Polio RdRp inh: 81.0

Results for O=c1cc(-c2ccccc2)ss1 ?
MbtI inh: 53; Mtb MenB inh: inactive; Polio RdRp inh: 82; AID504770: inactive

What do the screens show for `CC(C)Oc1ccccc1CN`?
MbtI inh: inactive; Mtb MenB inh: 32; Polio RdRp inh: inactive; AID504770: inactive

How did CN(C)c1cccc(N(C)C)c1CNC(=O)c1ccccc1Cl do in these assays?
AID504770: inactive

How did COC(=O)C(CO)NS(=O)(=O)c1ccc(C)cc1 (stereo not drawn) do in these assays?
AID504770: inactive

How did COc1ccc(C)cc1NS(=O)(=O)c1ccc(-c2cnc(C3CC3)o2)cc1 do in these assays?
Polio RdRp inh: inactive

How did O=C(SC1=NCCc2ccccc21)c1ccccc1 do in these assays?
MbtI inh: inactive; Mtb MenB inh: inactive; Polio RdRp inh: inactive; AID504770: inactive

Results for CCOC(=O)c1sc(NC(=O)c2cc(C(C)C)on2)c(C(=O)OCC)c1C ?
MbtI inh: inactive; Mtb MenB inh: inactive; Polio RdRp inh: inactive; AID504770: inactive

Results for COc1ccc(OCCSc2nc(C)cc(=O)[nH]2)cc1 ?
MbtI inh: inactive; Mtb MenB inh: 51; Polio RdRp inh: inactive; AID504770: inactive

What do the screens show for `C/C(N)=C(/C#N)C(=O)CSc1n[nH]c(-c2cccs2)n1`?
MbtI inh: inactive; Mtb MenB inh: inactive; Polio RdRp inh: inactive; AID504770: inactive

How did CCCCn1c(=S)[nH]c2ccccc21 do in these assays?
MbtI inh: inactive; Mtb MenB inh: inactive; Polio RdRp inh: inactive; AID504770: inactive

How did Cc1nc(Cc2nnc(SCC(=O)NC(C)(C)C)o2)cs1 do in these assays?
MbtI inh: inactive; Mtb MenB inh: inactive; Polio RdRp inh: inactive; AID504770: inactive

What do the screens show for `CCn1cc(C(=O)O)c(=O)c2cc(F)c(N3CCN(C(=O)c4ccccc4F)CC3)cc21`?
MbtI inh: inactive; Mtb MenB inh: inactive; Polio RdRp inh: inactive; AID504770: -3.75

Results for NS(=O)(=O)c1ccc(CCn2ccn(CC(=O)NCCC3=CCCCC3)c(=O)c2=O)cc1 ?
MbtI inh: inactive; Mtb MenB inh: inactive; Polio RdRp inh: inactive; AID504770: inactive

Results for O=C(CSC1=NCCc2ccccc21)c1ccccc1Cl ?
MbtI inh: inactive; Mtb MenB inh: inactive; Polio RdRp inh: 68; AID504770: inactive

How did Cc1csc2ncnc(N3CCN(C(=S)NCC4CC4)CC3)c12 do in these assays?
MbtI inh: inactive; Mtb MenB inh: inactive; Polio RdRp inh: 88; AID504770: inactive

How did CC1SC(c2ccccc2)NC1=O (stereo not drawn) do in these assays?
MbtI inh: 91; Mtb MenB inh: inactive; Polio RdRp inh: inactive; AID504770: inactive

What do the screens show for `Cc1ccc(C)c(C(=O)/C=C/C(=O)O)c1`?
Mtb MenB inh: 67.0; Polio RdRp inh: inactive; AID504770: inactive

Results for COCCNC(=S)N1CCCN(c2nc3cc(C)ccc3cc2C#N)CC1 ?
MbtI inh: inactive; Mtb MenB inh: 21.1; Polio RdRp inh: inactive; AID504770: inactive

Results for COc1ccc(/C=C/C(=O)Nc2ccccc2N2CCCCC2)cc1OC ?
MbtI inh: inactive; Polio RdRp inh: inactive; AID504770: inactive

Results for N#Cc1c(-c2ccc3c(c2)OCO3)cc(-c2ccc(F)cc2)nc1N ?
MbtI inh: inactive; Mtb MenB inh: inactive; Polio RdRp inh: inactive; AID504770: inactive
